Assay outcomes as filed in PubChem BioAssay.
An excerpt weighted towards active compounds, which were near 21% of everything screened.
CHX counter – counter-screen hit for Shiga toxin inhibitors, cycloheximide. AID 2314. 12% of 300,000 active. max response, %. cell reporter, cycloheximide protein synthesis inhibition counterscreen; in the data active means max response mostly above about 13%, no sharp cut-off; inactive means mostly below about 14%; further: read at 38.3 µM for the half of the compounds with a filed dose
Pf growth 48h – P. falciparum growth inhibition at 48 hours (one generation) | P. falciparum luciferase growth in erythrocytes, 48 h | Potency, µM (titrated, usually from 28.7 µM), hits mostly inhibitors | 5.9% of 310,000 active
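Erythrocytes infected with P. falciparum carrying an integrated firefly luciferase reporter (2% hematocrit, 0.1% parasitemia final) were exposed to compounds in RPMI 1640 with 0.5% Albumax at 37 C, 5% CO2. Growth inhibition was scored as reduced luminescence.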
NS1 inh – inhibitors of influenza NS1 protein function; Potency, µM (highest dose often 46.1 µM); 0.4% of 270,000 active; calls by dose curve; further: actives are rising curves; nearly all actives have a fitted effect of over 50% in size
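In this qHTS, NS1 from influenza A is expressed in budding yeast, where it slows growth. Cells are switched from glucose to 2% galactose medium (pH 6.0, -URA), treated with compound, and growth recovery is read at OD600.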
SARS PLpro yeast – SARS-CoV PLP inhibition in yeast. S. cerevisiae expressing SARS-CoV PLpro, growth rescue. Potency, µM (top dose mostly 32.9 µM), most hits filed as activators. 0.19% of 330,000 active; calls by dose curve; further: nearly all actives have a fitted effect of over 55% in size
Pf growth 96h – inhibits malaria parasite growth, 96 h. P. falciparum luciferase reporter growth, 96 h. Potency, µM (series often up to 28.7 µM), most hits filed as inhibitors. 6.9% of 320,000 active. AID 504834
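P. falciparum expressing integrated firefly luciferase grown in erythrocytes (2% hematocrit, 0.05% parasitemia final) with compounds for 96 hours at 37 C, 5% CO2. Growth inhibition read as loss of luminescence after adding luciferase detection reagent.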
Shiga toxin inh – inhibitors of Shiga toxin in Vero cells; Vero cells, Shiga toxin protein synthesis inhibition reporter; inhibition, % at 38.7 µM; 9.2% of 290,000 active; in the data active means inhibition mostly above about 28%, no sharp cut-off; inactive means mostly below about 43%
Hits are given with their value; i = inactive; ? = inconclusive; nt = no result given; [ ] = remark or other dose. Unless noted, the call rests on the fitted dose curve; in most records, active means well fitted inhibition curve with a large enough effect; inconclusive means small, poorly fitted or top-dose-only effect, or another doubt; inactive means no such curve, though single readings can be large or run the other way.

SMILES | CHX counter | Pf growth 48h | NS1 inh | SARS PLpro yeast | Pf growth 96h | Shiga toxin inh
COc1ccc(C(=O)/C=C(\C)Nc2ccc(NC(C)=O)cc2)cc1 | i | i | i | i | i | i
Fc1ccc(N2CCN(C(c3cccs3)c3nnnn3C3CCCC3)CC2)cc1 (configuration not stated) | i | 10µM | i | i | i | i
CCOC(=O)/C=C1\SCC(=O)N1CC(=O)NCc1cccc(Cl)c1 | i | i | i | i | i | i
Cc1nn(-c2ccccc2)c(Cl)c1/C=N/NC(=O)c1cccnc1 | 32.5 | i | i | i | ? | i
COc1ccc(CCNC(=S)NCc2cccs2)cc1OC | i | ? | i | i | i | i
CCCc1ccc(S(=O)(=O)N/N=C(/C)c2ccc3c(c2)OCO3)cc1 | i | i | i | i | i | i
COc1cc(OC)c(S(=O)(=O)Nc2ccccc2N2CCCCC2)cc1NC(C)=O | i | 9.28µM | i | i | 9.28µM | i
O=C(C1CCN(S(=O)(=O)c2ccccc2F)CC1)N1CCN(Cc2ccc3c(c2)OCO3)CC1 | nt | ? | nt | i | ? | nt
O=C1NC(=S)N(C(=O)c2ccc(F)cc2)/C1=C/c1cccnc1 | i | ? | i | i | ? | i
COc1cc(NC(=O)C2=C(N3CCOCC3)/C(=C\c3ccc(N(C)C)cc3)CCC2)cc(OC)c1OC | 46 | 15µM | i | i | ? | 77
CC(NC(=O)c1cc2ccccc2o1)c1ccccc1 (configuration not stated) | i | i | i | i | i | i
CCOc1ccc(CNC(=O)C2Cc3cc(S(=O)(=O)N4CCCC4)ccc3N2C(C)=O)cc1 (configuration not stated) | i | i | i | i | ? | i
C[C@@H](C(=O)OCC(=O)c1ccc(F)c(F)c1)N1C(=O)C2CCCCC2C1=O (some centres not stated) | nt | nt | nt | i | nt | nt
CCOC(=O)c1sc(NC(=O)CSc2nccc(C)n2)nc1C | i | i | i | i | i | i
O=C(Nc1nc(SCc2ccc(F)cc2)ns1)c1ccco1 | 16.3 | i | i | i | ? | i
Clc1ccc2nnnc(-c3ccccc3)c2c1 | 52.1 | ? | i | i | ? | 97.8
Nc1ccc(-c2nc3cc([N+](=O)[O-])ccc3o2)cc1 | 105.8 | i | ? | i | i | 74.2
S=C1SCN(Cc2ccco2)CN1Cc1ccco1 | i | ? | i | i | 4.65µM | i
Cc1c(C(=O)Nc2ccc3c(c2)OCCO3)cnn1C | 48 | i | i | i | ? | 78
CC(OC(=O)c1ccco1)C(=O)NC1CCCC1 (configuration not stated) | i | i | i | i | i | i
O=[N+]([O-])c1ccc(N2CCN(S(=O)(=O)c3cnc[nH]3)CC2)cc1 | i | i | i | i | i | i
O=C(NNc1c2ccccc2nc2ccccc12)c1ccc(O)cc1 | 24 | ? | i | i | i | i
O=c1c2cc(Br)ccc2[nH]c(=S)n1Cc1ccccc1 | i | ? | i | i | i | i
Cc1ccccc1C(=O)O/N=C(\N)Cc1cccs1 | 87.6 | ? | i | i | ? | 95.0
CC(C)(C)c1ccc(C(=O)O/N=C(\N)c2ccccc2)cc1 | 60 | i | i | i | ? | 74
SMILES | CHX counter | Pf growth 48h | NS1 inh | SARS PLpro yeast | Pf growth 96h | Shiga toxin inh
COc1cc(C)c(Cl)cc1S(=O)(=O)NCc1ccccn1 | i | i | i | i | i | i
CC(=O)C1=C(O)C(=O)N(c2cccc(Br)c2)C1c1ccc(Br)cc1 (configuration not stated) | i | i | i | i | ? | i
N#Cc1cnn(-c2cccc(Cl)c2)c1N | i | i | nt | i | ? | i
COCC(C)n1c(C)cc(C(=O)CSc2nnnn2-c2ccc(O)cc2)c1C (configuration not stated) | 29 | ? | nt | i | i | 50
CN(CC(=O)N1CCc2ccccc21)S(=O)(=O)c1cccs1 | 61 | nt | i | i | i | 99
O=C(/C(N=Nc1cccc([N+](=O)[O-])c1)=C(/O)c1ccc(Br)cc1)C(F)(F)F | 22 | ? | i | i | ? | 86
Cc1ccnc(NC(=O)c2cc([N+](=O)[O-])cc([N+](=O)[O-])c2)c1 | i | ? | nt | i | i | i
C[N+]1([C@H](CO)Cc2c[nH]c3ccccc23)Cc2ccccc2C1 | nt | nt | i | nt | nt | nt
C[n+]1ccc(/C=C/c2cccs2)cc1 | i | 2.94µM | i | i | 2.33µM | i
NC(=O)N/N=C/c1cn(-c2ccccc2)nc1-c1ccccc1 | 31 | i | nt | i | ? | 60
COc1cccc(C(=O)Nc2ncc3c(n2)CC(C)(C)CC3=O)c1 | i | i | i | i | i | i
CCCS(=O)(=O)N1CCN=C1SCc1cccc(C)c1 | i | i | nt | i | i | i
CCOC(=O)c1cnc2ccc(OCC)cc2c1NCc1ccccc1OC | i | 12µM | i | i | i | i
CC1CCCCN1CCCNC(=O)CCCN1C(=O)c2cccnc2Sc2ccccc21 (configuration not stated) | i | i | i | i | ? | i
CCOc1cc(/C=N/NC(=O)c2ccccc2OCc2ccc(F)cc2)ccc1O | nt | 8.28µM | nt | i | ? | nt
O=C(Nc1ccc(NC(=O)c2ccc3c(c2)OCCO3)cc1)c1ccccc1 | i | i | i | i | i | i
Cc1ccc2nc(-c3cccc(N)c3)[nH]c2c1 | 17.0 | i | i | i | i | 32.8
O=C(c1ccccc1Oc1ccccc1)N1CCN(c2ccccc2F)CC1 | i | nt | i | i | ? | i
C/C=C/c1ccc(OCC(=O)Nc2ccncc2)c(OC)c1 | 21 | i | i | i | i | 39
CC1=NN(c2nc(-c3ccc(C#N)cc3)cs2)C(=O)C1 | i | i | i | i | i | 53.4
O=C(CSc1nnc(-c2cccs2)o1)c1cccs1 | 92.8 | i | i | i | i | 88.1
CCCCOc1ccc(C(=O)Nc2ccc(N3CCN(C)CC3)cc2)cc1 | i | ? | i | i | i | i
Cc1onc(-c2ccccc2)c1C(=O)N1CCN(C/C=C/c2ccccc2)CC1 | i | nt | i | i | 2.1µM | i
